The results in this text go back to PubChem BioAssay (NCI).

SMILES strings stand for the structures. Where “and” joins values, the source holds several entries; their conditions need not be identical. Equal entries are not always repeated. Compounds without any hit were thinned out: in the full panel of roughly 83,000, 20% have a hit.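 How to read the values: 0–100, growth inhibition (40 = 60% inhibited); 0, no net growth; -100 to 0, cell death (-40 = 40% of starting cells died; -100 = all dead).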 Calls of active or inactive are those of the source. The calls were made as follows: active = growth percent below 10; inactive = the rest.

Test systems include HCT-15 colon; HT29 colon; SNB-75 CNS; SNB-19 CNS; U251 CNS; PC-3 prostate; SK-MEL-5 melanoma; UACC-62 melanoma; SK-MEL-28 melanoma; SK-MEL-2 melanoma; EKVX NSCLC; UO-31 renal; TK-10 renal; ACHN renal; CAKI-1 renal; CCRF-CEM leukemia.
Test in all cases: NCI-60 one-dose screen, 48 h (100 = growth as untreated, 0 = no growth, -100 = all killed)
The next test concerns A498 renal. To be noted: 10 µM unless noted.
The subject of a further test is LOX IMVI melanoma. To be noted: 10 µM unless noted.
For another test, the system named is SN12C renal. The conditions noted are these: 10 µM unless noted.
The subject of another test is MOLT-4 leukemia. To be noted: 10 µM unless noted.

Regarding `COc1ccc(Cl)cc1C(=O)NCCc1ccc(S(=O)(=O)NC(=O)NC2CCCCC2)cc1`, the growth is 109% (inactive) and 108% (inactive) with HCT-15 colon (10 µM); 42.6% (inactive) in the test with HCT-15 colon (100 µM); 127% (inactive) and 131% (inactive) in the test with HT29 colon (10 µM); 77% (inactive) in the test with HT29 colon (100 µM); 104% (inactive) and 94% (inactive) in the test with SNB-75 CNS (10 µM); 67.4% (inactive) in the test with SNB-75 CNS (100 µM). In addition, the growth in the test on SNB-19 CNS (10 µM) was 104% (inactive) and 97.9% (inactive); in the test with SNB-19 CNS (100 µM), 68.5% (inactive); in the test on U251 CNS (10 µM), 94.3% (inactive) and 98.7% (inactive); with U251 CNS (100 µM), 60.3% (inactive); in the test on PC-3 prostate (10 µM) it was 93.2% (inactive) and 110% (inactive); in the test with PC-3 prostate (100 µM), 52.8% (inactive). Moreover, the growth in the test on SK-MEL-5 melanoma (10 µM) is 101% (inactive) and 96.2% (inactive); in the test on SK-MEL-5 melanoma (100 µM) it was 45.5% (inactive); in the test on UACC-62 melanoma (10 µM), 83.8% (inactive) and 92.1% (inactive); with UACC-62 melanoma (100 µM), 51.2% (inactive); in the test with SK-MEL-28 melanoma (10 µM), 132% (inactive) and 118% (inactive); with SK-MEL-28 melanoma (100 µM) it was 57.5% (inactive). Further, the growth was 113% (inactive) with SK-MEL-2 melanoma (10 µM); 75.8% (inactive) in the test with SK-MEL-2 melanoma (100 µM); 95.5% (inactive) and 99.6% (inactive) with EKVX NSCLC (10 µM); 58.6% (inactive) in the test on EKVX NSCLC (100 µM); 96.2% (inactive) and 79.1% (inactive) with UO-31 renal (10 µM); 40.6% (inactive) in the test with UO-31 renal (100 µM). Also, the growth was 115% (inactive) and 99.1% (inactive) in the test on TK-10 renal (10 µM); 92.1% (inactive) with TK-10 renal (100 µM); 96.9% (inactive) and 101% (inactive) in the test with ACHN renal (10 µM); 54.8% (inactive) in the test with ACHN renal (100 µM); 94.5% (inactive) and 94.3% (inactive) with CAKI-1 renal (10 µM); 56.7% (inactive) with CAKI-1 renal (100 µM). For the same compound, the growth in the test on A498 renal is 73.2% (inactive); with CCRF-CEM leukemia (10 µM) it was 86.3% (inactive) and 95.1% (inactive); in the test on CCRF-CEM leukemia (100 µM), 64.1% (inactive).

With `Nc1nc(SC/C=C/CCl)c2[nH]cnc2n1`, the growth in the test on HCT-15 colon (10 µM unless noted) is 104% (inactive) and 94.2% (inactive); in the test with HT29 colon (10 µM unless noted) it was 108% (inactive) and 95.5% (inactive); in the test on SNB-75 CNS (10 µM unless noted), 108% (inactive) and 101% (inactive); in the test with SNB-19 CNS (10 µM unless noted) it was 107% (inactive) and 102% (inactive); with U251 CNS (10 µM unless noted), 99.1% (inactive) and 98.1% (inactive); with PC-3 prostate (10 µM unless noted) it was 99.6% (inactive) and 93.6% (inactive). Also, the growth in the test with SK-MEL-5 melanoma (10 µM unless noted) is 103% (inactive) and 114% (inactive); in the test on UACC-62 melanoma (10 µM unless noted), 104% (inactive) and 105% (inactive); in the test with LOX IMVI melanoma, 103% (inactive); with SK-MEL-28 melanoma (10 µM unless noted) it was 115% (inactive) and 112% (inactive); in the test with SK-MEL-2 melanoma (10 µM unless noted) it was 120% (inactive) and 95% (inactive); in the test on EKVX NSCLC (10 µM unless noted) it was 95% (inactive) and 98.7% (inactive). In addition, the growth with SN12C renal was 108% (inactive) and 111% (inactive); in the test with UO-31 renal (10 µM unless noted), 87% (inactive) and 94.3% (inactive); in the test on TK-10 renal (10 µM unless noted), 109% (inactive) and 95% (inactive); in the test on ACHN renal (10 µM unless noted), 110% (inactive) and 101% (inactive); in the test with CAKI-1 renal (10 µM unless noted) it was 105% (inactive) and 112% (inactive); in the test on A498 renal it was 83.6% (inactive) and 91.6% (inactive). The growth in the test with CCRF-CEM leukemia (10 µM unless noted) was 96.6% (inactive); with MOLT-4 leukemia it was 97.1% (inactive) and 76.3% (inactive).

With `O=C(Nc1ccc(Br)cc1)c1cc(Br)ccc1O`, the growth in the test on HCT-15 colon (10 µM unless noted) was 15.2% (inactive) and 15.6% (inactive); in the test with HT29 colon (10 µM unless noted) it was 92.1% (inactive) and 36.7% (inactive); in the test with SNB-75 CNS (10 µM unless noted), -10.1% (active) and 49.2% (inactive); in the test on SNB-19 CNS (10 µM unless noted), 22.1% (inactive) and 23.1% (inactive); with U251 CNS (10 µM unless noted), 15.4% (inactive) and 10.2% (inactive); in the test with PC-3 prostate (10 µM unless noted), 5.68% (active) and 3.31% (active). Further, the growth in the test with SK-MEL-5 melanoma (10 µM unless noted) is -65.5% (active) and -83.1% (active); with UACC-62 melanoma (10 µM unless noted), 3.77% (active) and -27.9% (active); in the test with LOX IMVI melanoma, 2.39% (active) and 8.77% (active); in the test with SK-MEL-28 melanoma (10 µM unless noted), 27% (inactive) and 16.4% (inactive); with SK-MEL-2 melanoma (10 µM unless noted) it was -30.5% (active) and 13.2% (inactive); in the test with EKVX NSCLC (10 µM unless noted) it was 11% (inactive) and 13.6% (inactive). Further, the growth is 6.5% (active) and -10.3% (active) in the test on SN12C renal; -12.3% (active) and 0.207% (active) with UO-31 renal (10 µM unless noted); 9.29% (active) and 1.36% (active) with TK-10 renal (10 µM unless noted); 9.36% (active) and -2.71% (active) in the test with ACHN renal (10 µM unless noted); 5.39% (active) and 10.4% (inactive) with CAKI-1 renal (10 µM unless noted); -12.7% (active) and -34.6% (active) in the test with A498 renal. The growth with CCRF-CEM leukemia (10 µM unless noted) was 23.4% (inactive) and 3.66% (active).

On to `CC[N+](CC)(CC(=O)Nc1c(C)cccc1C)Cc1ccccc1`, for which the growth was 88.6% (inactive) and 104% (inactive) in the test with HCT-15 colon (10 µM unless noted); 101% (inactive) and 102% (inactive) in the test on HT29 colon (10 µM unless noted); 84.9% (inactive) and 101% (inactive) in the test on SNB-75 CNS (10 µM unless noted); 95.4% (inactive) and 96.8% (inactive) in the test with SNB-19 CNS (10 µM unless noted); 75.6% (inactive) and 97.9% (inactive) with U251 CNS (10 µM unless noted); 84.3% (inactive) and 97.2% (inactive) with PC-3 prostate (10 µM unless noted). In addition, the growth in the test with SK-MEL-5 melanoma (10 µM unless noted) was 85.7% (inactive) and 98.7% (inactive); with UACC-62 melanoma (10 µM unless noted) it was 81.6% (inactive) and 93.2% (inactive); in the test with LOX IMVI melanoma, 79% (inactive) and 98.3% (inactive); in the test on SK-MEL-28 melanoma (10 µM unless noted) it was 99.7% (inactive) and 103% (inactive); in the test with SK-MEL-2 melanoma (10 µM unless noted) it was 107% (inactive) and 119% (inactive); with EKVX NSCLC (10 µM unless noted), 106% (inactive) and 100% (inactive). Moreover, the growth was 85.9% (inactive) and 100% (inactive) in the test on SN12C renal; 92.6% (inactive) and 71.6% (inactive) with UO-31 renal (10 µM unless noted); 144% (inactive) and 90.9% (inactive) in the test with TK-10 renal (10 µM unless noted); 98.5% (inactive) and 101% (inactive) with ACHN renal (10 µM unless noted); 108% (inactive) and 91.9% (inactive) in the test on CAKI-1 renal (10 µM unless noted); 106% (inactive) and 107% (inactive) with A498 renal. Besides, in the test on CCRF-CEM leukemia (10 µM unless noted), the growth was 2.65% (active).
